From PubChem BioAssay come the findings set out here.

Active and inactive are the calls of the source.

Assay [1] has as its system XIP peptide (Xip251-270) binding. Briefly: small-molecule binders of XIP peptide, primary screen, biochemical, small-molecule microarray, fluorescence 635/667 nm, 0.1 µg/mL protein (AID 1182). As to conditions: fluorescent protein binding, 635 nm, higher = more signal, called active from +8 up or from −8 down.
In a further assay the test system is XIP peptide (Xip251-270). The experiment in a line: small-molecule binders of XIP peptide, primary screen, biochemical, small-molecule microarray, fluorescence 635/667 nm, 0.5 µg/mL protein (AID 1183). As to conditions: small-molecule microarray binding, fluorescence 635 nm; higher = more signal.
A short description of assay [2]: Plasmodium falciparum growth inhibition, primary screen, strain 3D7, DAPI fluorescence, 100 nL (AID 1184).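 Note: parasites grown inside human red blood cells in medium with human serum.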 As to conditions: P. falciparum 3D7 growth, 3 d, higher = more signal.
Assay [3] concerns the target Homeobox protein Hox-A13 (Mus musculus) (UniProt Q62424). Briefly: inhibitors of HoxA13-DNA binding, primary screen, biochemical, fluorescence polarization, labeled oligonucleotide (AID 1185). As to conditions: 15 min, higher = more signal, called active from +8 up or from −8 down. (Polarisation of emitted light reports the rotation of a fluorescent probe.)

Homeobox protein Hox-A13 (Mus musculus), sequence (Q62424 whole entry, looked up): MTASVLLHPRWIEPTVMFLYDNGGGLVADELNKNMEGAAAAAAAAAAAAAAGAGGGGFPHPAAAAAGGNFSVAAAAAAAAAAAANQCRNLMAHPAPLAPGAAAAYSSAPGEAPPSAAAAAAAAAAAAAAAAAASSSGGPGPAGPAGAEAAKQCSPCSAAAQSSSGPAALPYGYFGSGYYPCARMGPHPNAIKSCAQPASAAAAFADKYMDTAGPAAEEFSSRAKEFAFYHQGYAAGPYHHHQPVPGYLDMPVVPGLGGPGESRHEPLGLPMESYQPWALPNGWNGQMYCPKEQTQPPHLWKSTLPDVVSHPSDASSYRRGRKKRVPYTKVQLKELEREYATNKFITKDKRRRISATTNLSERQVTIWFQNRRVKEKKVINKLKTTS

With `COC(=O)[C@H](C)NC(=O)CCC1CC(OC(=O)NCc2ccc3c(c2)OCO3)CC2(CCCC(COC(=O)NCc3ccccc3)O2)O1` (stereo partly specified), the composite z-score in assay [1] was 0.361 (inactive); in the assay on XIP peptide (Xip251-270) it was 0.554. Besides, the z-score in assay [2] is -1.75; in assay [3] it was -2.47 (inactive).
In the same order, the values of `CO[C@H]1COC(=O)CC=C[C@@H](C)COC(=O)[C@H]2CCCN2C(=O)CC=C[C@H]1C` are 0.0735 (inactive), 0.286, 0.655 and -0.292 (inactive).
In the same order, the values of `CCCCOC(OCCCC)C(O)CSc1ccc2ccccc2c1` (stereo unspecified) are 0.115 (inactive), 0.198, 0.609 and -3.85 (inactive).
In the same order, the values of `CC(C)=CCCC(C)=CCON=C1C[C@@H](O)[C@@H](O)[C@@H]2[C@@H]3C(=O)N(C4CCCCC4)C(=O)[C@@H]3CC[C@H]12` are 1.45 (inactive), 0.722, 0.273 and -0.469 (inactive).
Take `CC(=O)OC[C@H]1O[C@H](CCON=C(C)CCN2CCCc3nc(C)c(C)cc32)C=C[C@@H]1OC(C)=O`: the composite z-score in assay [1] was 0.36 (inactive); with XIP peptide (Xip251-270), 0.651. In addition, the z-score is -1.47 in assay [2] and -6.43 (inactive) in assay [3].
On to `CC(C)CON=C1[C@H]2CCn3c(=O)n(C)c(=O)n3[C@H]2[C@H](O)[C@@H]2O[C@H]12`, for which the composite z-score was -0.12 (inactive) in assay [1] and 0.245 with XIP peptide (Xip251-270). In addition, the values for the z-score in assay [2] and in assay [3] were 1.43 and 0.322 (inactive), respectively.
In the case of `CO[C@H]1COC(=O)[C@H](C)COC(=O)[C@@H](OCc2ccccc2)C=C[C@@H]1C`, the composite z-score in assay [1] was 0.277 (inactive); with XIP peptide (Xip251-270), -0.348. Moreover, the z-score in assay [2] is 1.25; in assay [3] it was -0.571 (inactive).
Take `CCOC(=O)[C@H](CC(C)C)NC(=O)CCC1CC(OC(=O)NCc2ccc3c(c2)OCO3)CC2(CCCC(COC(=O)NCCC(C)C)O2)O1` (stereo partly specified): the composite z-score in assay [1] is 0.554 (inactive); in the assay with XIP peptide (Xip251-270), 0.842. The z-score is -0.278 in assay [2] and -1.7 (inactive) in assay [3].
In the same order, the values of `COc1ccc(O[C@H]2C=C[C@@H](c3ccccc3)O[C@@H]2CON=C2c3cc(OC)ccc3O[C@H](c3cccc(OC)c3)[C@H]2O)cc1` are -0.167 (inactive), -0.338, 0.106 and 1.67 (inactive).
For `O=C1C=C[C@@H](O)[C@@H]2[C@@H]3C(=O)N(Cc4ccc5c(c4)OCO5)C(=O)[C@@H]3CC[C@@H]12`, in that order: -0.297 (inactive), 0.228, -0.786 and -0.416 (inactive).
Turning to `CO[C@H]1COC(=O)CC=C[C@H](C)[C@H](OC)COC(=O)[C@@H](C)NC(=O)CC=C[C@@H]1C`, the composite z-score was 0.533 (inactive) in assay [1] and 0.356 in the assay with XIP peptide (Xip251-270). For the same molecule, the z-score in assay [2] is -0.205; in assay [3], -0.75 (inactive).
As for `CCCNC(=O)OC[C@H]1O[C@H](CCON=C2C[C@@H](O)[C@@H](O)[C@@H]3[C@@H]4C(=O)N(CC)C(=O)[C@@H]4CC[C@@H]23)C=C[C@@H]1Oc1ccc(OC)cc1`, the composite z-score was -0.14 (inactive) in assay [1] and 0.696 in the assay on XIP peptide (Xip251-270). Besides, the z-score is 0.497 in assay [2] and -7.64 (inactive) in assay [3].
For `CCOC(=O)[C@H](CC(C)C)NC(=O)CCC1CC(OC(=O)NCCc2ccc(F)cc2)CC2(CCCC(COC(=O)NCc3cccc4ccccc34)O2)O1` (stereo partly specified), in that order: -0.008 (inactive), 0.24, -1.48 and -5.81 (inactive).
In the case of `CC(C)=CCCC(C)=CCON=C1C[C@@H](O)[C@@H](O)[C@@H]2[C@@H]3C(=O)N(Cc4ccc5c(c4)OCO5)C(=O)[C@@H]3CC[C@H]12`, the composite z-score in assay [1] is 0.165 (inactive); in the assay with XIP peptide (Xip251-270) it was 0.17. Also, the values for the z-score in assay [2] and in assay [3] were -0.348 and -4.72 (inactive), respectively.
As for `CCOC(=O)NN=C1C[C@@H](O)[C@@H](O)[C@@H]2[C@@H]3C(=O)N(c4ccc(F)cc4F)C(=O)[C@@H]3CC[C@H]12`, the composite z-score is 0.192 (inactive) in assay [1] and -0.119 in the assay on XIP peptide (Xip251-270). Besides, the figures for the z-score in assay [2] and in assay [3] were -1.36 and 1.14 (inactive), respectively.
For `COc1ccc(OC[C@@H](CO)OC)cc1`, the composite z-score in assay [1] was 0.617 (inactive); in the assay with XIP peptide (Xip251-270), -0.317. In addition, the z-score in assay [2] was 1.62; in assay [3], -0.0261 (inactive).
In the case of `CC(C)CON=C1C[C@@H](O)[C@@H](O)[C@@H]2[C@@H]3C(=O)N(Cc4ccccc4)C(=O)[C@@H]3CC[C@H]12`, the composite z-score in assay [1] was -0.0404 (inactive); in the assay with XIP peptide (Xip251-270), 0.106. The z-score in assay [2] was -1.65; in assay [3], -2.34 (inactive).
In the same order, the values of `O=C1[C@H]2[C@H]3[C@H](O)[C@H](O)CC(=NO[C@@H]4O[C@H](CO)[C@@H](O)[C@H](O)[C@H]4O)[C@@H]3CC[C@H]2C(=O)N1c1cccc(Oc2ccccc2)c1` are 0.311 (inactive), 0.519, -0.197 and -1.14 (inactive).
Take `CON=C1c2cc(OC)ccc2O[C@H](c2cccc(OC)c2)[C@H]1O`: the composite z-score is 0.906 (inactive) in assay [1] and 0.464 in the assay with XIP peptide (Xip251-270). The z-score in assay [2] is 0.924; in assay [3], -0.365 (inactive).
